From PubChem BioAssay
The source made the active and inactive calls.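 How the source made its calls, unless noted: active means z-score of at least 1.8 in each of two replicates, scored against plate mean and spread of sample wells; inactive means the rest.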

Assays:
[1] = blockers of cellular phospholipid synthesis – cell-based, LOPAC library, screen 4, primary screen (AID 1347384; call rule not given here); conditions: animal cells, phospholipid biosynthesis inhibition screen; at 10 µM
[2] = MELAS cybrid and Rieske KO viability enhancers – cell-based, MELAS cybrids, Rieske KO mouse fibroblasts, CellTiter-Glo, primary screen (AID 1508586;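 active means mean z-score across replicates of 1.96 or higher in either the MELAS or the Rieske mutant cell line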;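 further: z relative to plate mean and SD of compound and empty wells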); conditions: low glucose
[3] = galactose survival enhancers in mitochondrial complex I cybrids – cell-based, galactose medium, ATP luminescence, primary screen (AID 1645843); conditions: complex I mutant cybrid cells, 72 h, stronger effect = higher value;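 further: positive z means more ATP and so rescue of galactose-driven cybrid death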
[4] = MELAS cybrid survival, CellTiter-Glo 48 h, stronger effect = higher value
[5] = Rieske KO mouse fibroblast survival, CellTiter-Glo 72 h

Compound | outcome [1] | z-score [2, 4] | z-score [2, 5] | z-score [3]
C[N+](C)(C)CCOP(=O)(O)OP(=O)(O)OC[C@H]1O[C@@H](n2ccc(N)nc2=O)C(O)[C@H]1O (stereo not given in full) | inactive |  |  | 
COc1cc(CN2CCc3c(c(C(=O)NCCCN4CCOCC4)nn3C)C2)cc2c1OCO2 |  | 0.109 (inactive) | -0.162 | -0.765 (inactive)
Cc1csc(-c2cc(C(=O)N(C)C3CCN(C)CC3)cc(S(=O)(=O)N3CCOCC3)c2)c1 |  | -0.654 (inactive) | -0.32 | 0.47 (inactive)
COc1cc(/C=C/CN2CC(=O)N(C(C)C)CC(OCc3noc(C)n3)C2)ccc1O (stereo not given) |  | -0.167 (inactive) | -0.562 | -1.32 (inactive)
Cc1nc2ccccc2nc1CN1CC(=O)N(C2CCCCC2)CC(OCc2cccnc2)C1 (stereo not given) |  | -0.279 | 6.23 | -1.6 (inactive)
CCOC(=O)c1nn(CCc2ccccc2)c2c1CN(C(=O)CCc1nc3ccccc3s1)CC2 |  | -0.261 (inactive) | 0.0715 | 0.345 (inactive)
CC(C)CCN1C(=O)N(CCN(C)C)C(=O)C12CCN(Cc1cn(C)c3ccccc13)CC2 |  | -0.333 (inactive) | -0.689 | 0.81 (inactive)
CC(C)CNC(=O)[C@@H]1C[C@H](CN2CCOCC2)CN(Cc2ccncc2)C1 |  | -0.456 (inactive) | -0.738 | -0.6 (inactive)
COc1ccc(CN2C[C@@H](CN3CCOCC3)C[C@@H](C(=O)NCC(C)C)C2)cc1OC |  | 0.036 (inactive) | -0.053 | 0.1 (inactive)
Cc1cc(-c2cc3c(n(Cc4cccnc4)c2=O)CCN(C(=O)c2n[nH]c4c2CCC4)C3)ccc1F |  | -0.505 | 4.42 | -1.53 (inactive)
COc1ccc(-c2[nH]ncc2CN2CCC3(CC2)C(=O)N(C(C)C)C(=O)N3CCC(C)C)cc1 |  | 0.0083 (inactive) | -0.0351 | 0.975 (inactive)
O=C1CCCc2occ(C(=O)N3CC(=O)N(Cc4ccccc4)CC(OCc4ccccn4)C3)c21 (stereo not given) |  | -0.412 (inactive) | -0.733 | 2.83 (inactive)
CCOC(=O)c1csc(CCNC2CCc3c(c(C(=O)N4CCc5ccccc5C4)nn3C)C2)n1 (stereo not given) |  | -0.249 (inactive) | 0.117 | -1.24 (inactive)
CC(C)Cn1nc(C(=O)NCc2cccnc2)c2c1CCN(C(=O)c1scc3c1OCCO3)C2 |  | -0.675 | 5.2 | -1.46 (inactive)
